Hits are enriched below; roughly 6.6% of the tested compounds scored in any of these assays.
BoNT A protease – BoNT/A light chain protease inhibitors, primary screen, biochemical, flow cytometry, MLPCN library | Botulinum neurotoxin type A light chain protease (Clostridium botulinum A str. ATCC 3502) | multiplex microsphere protease substrate cleavage | inhibition, % at 10 µM | hit rate 0.17% among 360,000 | AID 588499, 2011; further: plate controls were buffer without enzyme for full effect and enzyme alone for no effect
Anthrax LF inh2 – Bacillus anthracis LF protease inhibitors, primary screen, biochemical, multiplex microsphere, MLPCN library | Lethal factor (Bacillus anthracis), P15917 | multiplex microsphere protease cleavage assay | inhibition, % at 10 µM | hit rate 0.12% among 360,000 | AID 588501, 2011; further: plate controls were buffer without enzyme for full effect and enzyme alone for no effect
BoNT-F LC inh – BoNT/F light chain protease inhibitors, primary screen, biochemical, flow cytometry, MLPCN library; Botulinum neurotoxin type F light chain protease (Clostridium botulinum); Multiplex microsphere protease cleavage assay; inhibition, % at 10 µM; hit rate 0.22% among 360,000; AID 588497, 2011; in the data active means inhibition above about 35%, passing the limit was not always enough; inconclusive means no clear call, values can overlap the other calls; further: plate controls were buffer without enzyme for full effect and enzyme alone for no effect
Autofluor counter – flagged as autofluorescent in microsphere protease counterscreen. AID 624483. fluorescence intensity (concentration not given with the values). compound autofluorescence counterscreen, microsphere flow cytometry; active compounds read high. hit rate 3.1% among 360,000; in the data active means fluorescence intensity above about 16000; inconclusive means no clear call, values can overlap the other calls
GDH-TPI inh – GDH-TPI coupling enzyme inhibitors, primary screen, artefact control for M. tuberculosis FBA inhibitor project, biochemical, absorbance, full deck; AID 588335, 2011; hit rate 1.2% among 360,000; GDH-TPI coupled enzyme counterscreen, NADH absorbance; inhibition, % at 4.8 µM; in the data active means inhibition above about 30%;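 further: 0% = DMSO wells and 100% = wells lacking the enzyme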
FBA Mtb inh – Mtb FBA enzyme inhibitors, primary screen, biochemical, fluorescence, strain H37Rv. Fructose-bisphosphate aldolase (Mycobacterium tuberculosis (strain ATCC 25618 / H37Rv)), …. purified M. tuberculosis FBA, fluorescence read-out. inhibition, % at 1 µM. hit rate 2.3% among 360,000. AID 588726, 2011; in the data active means inhibition above about 27%;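 further: 0% = vehicle and 100% = reference inhibitor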
Numbers without * were called inactive; i = inactive; ? = inconclusive; nt = no result shown; + = active, no number. Unless noted, no stated cut-off is given here; in the data, active means inhibition above about 30%; inconclusive means no clear call, values can overlap the other calls; inactive means below that.

SMILES	BoNT A protease	Anthrax LF inh2	BoNT-F LC inh	Autofluor counter	GDH-TPI inh	FBA Mtb inh
CCCc1cc(=O)[nH]c(/N=C(\N)Nc2ccccc2)n1	0.8	-5.0	-0.9	9496	-5.5	2.3
COC(=O)c1c(N)c(C#N)c2n1CCCCC2	-0.4	-5.1	-5.8	11422	-2.0	0.8
CCCc1[nH]nc2c1C1(C(=O)N(CC(N)=O)c3ccccc31)C(C(=O)OC)=C(N)O2 (stereo unspecified)	0.1	-1.6	8.0	2689	7.8	-0.1
Cc1ccc(-n2c(CSc3nc(C)cc(C)n3)nnc2SCC(=O)NCc2ccco2)cc1	?	-0.7	2.2	22159*	9.7	-0.8
CC(=O)c1ccc(NC(=O)C(C)Sc2nnnn2C)cc1 (stereo unspecified)	-4.2	0.2	-5.5	23749*	-11.8	-0.7
O=C(/C=C/c1ccc([N+](=O)[O-])cc1)Nc1cccc(C(=O)Nc2ccccc2C(=O)O)c1	-0.4	-4.1	9.6	3665	19.5	-2.2
CCC(=O)Oc1ccc2c(c1)OC1(OC(C)=O)OC(C)CC1=C2C (stereo unspecified)	0.7	-2.5	-1.5	3359	21.0	+
COc1ccc(Nc2oc(-c3ccccc3F)nc2C#N)cc1	-0.9	-10.3	-0.8	5802	22.0	1.7
CCOC(=O)c1c(/N=C/c2c(O)n(-c3ccccc3F)c(=S)[nH]c2=O)sc2c1CCCC2	57.4*	56.2*	24.2	3294	7.3	1.8
NS(=O)(=O)c1ccc(CCNC(=O)[C@@H]2CCCN2S(=O)(=O)c2ccccc2F)cc1	-0.2	-8.8	-6.6	5880	5.3	2.6
O=S(=O)(Nc1ccc(-c2nc3cccnc3s2)cc1)c1ccc(Cl)s1	1.0	-1.2	-7.0	7030	37.2*	+
C(=N\N1CCOCC1)/c1nc(-c2ccccc2)n2ccccc12	-1.3	-3.3	3.8	4879	34.1*	1.1
COc1ccc(-c2cc(C(=O)NC3CCCC3)no2)cc1OC	0.3	1.8	-1.2	22323*	-6.8	-0.5
CCCC(=O)Nc1c2c(nn1-c1cccc(C)c1C)CS(=O)(=O)C2	-2.2	1.9	-9.0	3440	-4.4	-0.2
CNC(=S)N(C)CCc1cc2c(c(OC)c1C=C1C(=O)NC(=O)NC1=O)OCO2	-2.0	8.6	?	3579	37.9*	-1.4
O=S(=O)(c1ccc(F)cc1)c1nc(-c2ccccc2)oc1N1CCOCC1	-1.6	-2.2	-8.5	5666	-5.6	1.2
CCCCNC(=S)N/N=C1\C(=O)c2cccc3cccc1c23	6.8	7.4	8.3	20454*	3.9	-1.5
C=CCn1c(=S)sc2c(=O)[nH]cnc21	-1.3	53.0*	?	3494	16.4	0.3
CC(=O)N1C(C)(C)CC(=NOS(=O)(=O)c2ccccc2)CC1(C)C	-0.8	1.3	-5.1	4302	3.5	6.2
CC(C)(C)NC(=O)CSc1nc2ccccc2n1-c1ccccc1	0.2	-3.1	-12.4	4780	-1.1	-3.0
Cc1nc2ccc(S(=O)(=O)Nc3ccc(-c4nc5cccnc5s4)cc3)cc2s1	0.0	-4.5	-6.4	4959	30.6	+
O=C1/C(=C/c2cccc([N+](=O)[O-])c2)CSc2ccc(Cl)cc21	?	29.7*	?	3778	4.2	-1.3
CCC(C)(C(=O)Nc1ccc2c(c1)OCCO2)N(C(C)=O)c1ccc(C(N)=O)cc1 (stereo unspecified)	-0.3	-6.9	4.4	10010	31.8*	-1.3
CCCn1c(SCC(=O)Nc2ccccc2C(=O)OC)nc2c1c(=O)n(C)c(=O)n2C	-1.9	1.6	-1.0	20496*	-17.3	-1.7
Cc1ccc(C)c(OCC(=O)NCC(c2ccco2)N2CCCCC2)c1 (stereo unspecified)	5.1	-3.1	6.0	?	0.0	2.1
SMILES	BoNT A protease	Anthrax LF inh2	BoNT-F LC inh	Autofluor counter	GDH-TPI inh	FBA Mtb inh
O=C(NCCN1CCOCC1)c1cc2ccccc2[nH]1	-0.7	-5.4	-8.1	3277	-8.2	11.2
COc1ccc(CC(=O)N2CCNC2=O)cc1	2.0	-1.9	2.0	19689*	-6.3	0.7
O=C(c1ccc2c(=O)n3c(nc2c1)CCC3)N1CCN(S(=O)(=O)c2ccccc2Br)CC1	-4.4	-2.4	-5.7	6495	7.6	-0.9
Cc1nc(C(=O)Nc2ccccc2Cl)cc2c1[nH]c1ccccc12	0.2	-2.9	2.0	4208	8.2	-12.1
COc1cc(C)c(NC(=S)Nc2cccc(Cl)c2C)cc1OC	0.3	-1.0	1.5	2064	-11.6	2.6
CCC(=NCc1ccco1)c1c(O)n(C2CCCCC2)c(=O)[nH]c1=O	2.0	9.9	10.3	9369	3.2	-0.8
O=C(NNC(=O)c1ccc(S(=O)(=O)N2CCOCC2)cc1)c1ccccc1	1.8	-3.8	45.2*	3693	3.5	0.8
CCN(CC)c1ccc(/C=C2\C(=O)c3ccc(C(=O)O)cc3C2=O)cc1	14.2	37.3*	63.8*	9698	0.7	-10.8
O=C(c1ccc2nc(-c3ccco3)c(-c3ccco3)nc2c1)N1CCN(c2ncccn2)CC1	4.3	-19.3	3.6	?	11.1	-6.7
CCOC(=O)c1c(NS(=O)(=O)c2ccccc2)n(CCCOC)c2nc3ccccc3nc12	6.1	2.0	5.3	2109	22.3	14.5
COc1ccc(C2SCC(=O)Nc3c2c(=O)[nH]n3C2CCCCCC2)cc1 (stereo unspecified)	-0.1	-6.1	-6.4	5946	-1.6	4.4
Cn1cc(Cl)c(C(=O)N/N=C/c2ccc3c4c(cccc24)CC3)n1	3.4	-0.1	1.2	4230	35.9*	29.6*
COc1ccc(Cl)cc1CN1C(=O)C(Cc2ccccc2)ON=C1C (stereo unspecified)	-1.1	-3.9	-3.9	4484	13.3	2.1
CN1CCC(OC(c2ccccc2)c2ccccc2)CC1	0.0	3.4	3.5	5744	-2.6	0.1
COc1ccc(CCN2C(=O)NC(NS(=O)(=O)c3ccccc3)(C(F)(F)F)C2=O)cc1OC (stereo unspecified)	-0.6	1.0	6.7	5014	2.2	-0.7
COC(=O)Cc1cc(=O)[nH]c(/N=C(\N)Nc2ccccc2)n1	4.3	-0.9	5.5	21352*	3.0	7.2
CCN(CC)S(=O)(=O)c1cc(Br)c(C)cc1OC	0.0	0.1	6.8	2502	-0.8	0.7
CCCC(=O)NC(c1ccc(OC)c(OC)c1)c1c(O)ccc2ccccc12 (stereo unspecified)	?	0.9	-1.8	23446*	5.6	14.2
Cc1sc2ncnc(SCC(=O)c3cccs3)c2c1C	-1.5	-2.2	-5.2	16770*	18.3	-2.9
Cc1cc(=O)oc2cc(OCC(=O)NCCCN3CCCC3=O)ccc12	-1.5	-1.3	-2.6	5569	10.1	17.9
O=C(O)c1ccc(C2SCC(=O)N2Cc2ccccc2)cc1 (stereo unspecified)	0.6	-0.5	0.2	2731	-7.7	-4.4
NC(=O)CSc1nnc(Cn2c(=O)sc3ccccc32)n1-c1cccc(Cl)c1	0.0	-1.6	1.1	16396*	4.4	2.0
